Measured values: the supplement of paper PMC11732987, “Enantioselective OTUD7B fragment discovery through chemoproteomics screening and high-throughput optimisation” (Communications Chemistry, 2025)

Columns and labels:
Test in all cases: log2 ratio of Biotin-Ahx-Ub-VS probe labelling (fragment/DMSO); higher = less target engagement (more negative = stronger competition), active = hit call of the paper (q ≤ 0.05, log2 ratio ≤ -1)
Details in all cases: compound concentration: 200 uM; treatment time: 3 h
USP19 = biological target: T1, USP19 (UniProt O94966)
T1 sequence (whole entry): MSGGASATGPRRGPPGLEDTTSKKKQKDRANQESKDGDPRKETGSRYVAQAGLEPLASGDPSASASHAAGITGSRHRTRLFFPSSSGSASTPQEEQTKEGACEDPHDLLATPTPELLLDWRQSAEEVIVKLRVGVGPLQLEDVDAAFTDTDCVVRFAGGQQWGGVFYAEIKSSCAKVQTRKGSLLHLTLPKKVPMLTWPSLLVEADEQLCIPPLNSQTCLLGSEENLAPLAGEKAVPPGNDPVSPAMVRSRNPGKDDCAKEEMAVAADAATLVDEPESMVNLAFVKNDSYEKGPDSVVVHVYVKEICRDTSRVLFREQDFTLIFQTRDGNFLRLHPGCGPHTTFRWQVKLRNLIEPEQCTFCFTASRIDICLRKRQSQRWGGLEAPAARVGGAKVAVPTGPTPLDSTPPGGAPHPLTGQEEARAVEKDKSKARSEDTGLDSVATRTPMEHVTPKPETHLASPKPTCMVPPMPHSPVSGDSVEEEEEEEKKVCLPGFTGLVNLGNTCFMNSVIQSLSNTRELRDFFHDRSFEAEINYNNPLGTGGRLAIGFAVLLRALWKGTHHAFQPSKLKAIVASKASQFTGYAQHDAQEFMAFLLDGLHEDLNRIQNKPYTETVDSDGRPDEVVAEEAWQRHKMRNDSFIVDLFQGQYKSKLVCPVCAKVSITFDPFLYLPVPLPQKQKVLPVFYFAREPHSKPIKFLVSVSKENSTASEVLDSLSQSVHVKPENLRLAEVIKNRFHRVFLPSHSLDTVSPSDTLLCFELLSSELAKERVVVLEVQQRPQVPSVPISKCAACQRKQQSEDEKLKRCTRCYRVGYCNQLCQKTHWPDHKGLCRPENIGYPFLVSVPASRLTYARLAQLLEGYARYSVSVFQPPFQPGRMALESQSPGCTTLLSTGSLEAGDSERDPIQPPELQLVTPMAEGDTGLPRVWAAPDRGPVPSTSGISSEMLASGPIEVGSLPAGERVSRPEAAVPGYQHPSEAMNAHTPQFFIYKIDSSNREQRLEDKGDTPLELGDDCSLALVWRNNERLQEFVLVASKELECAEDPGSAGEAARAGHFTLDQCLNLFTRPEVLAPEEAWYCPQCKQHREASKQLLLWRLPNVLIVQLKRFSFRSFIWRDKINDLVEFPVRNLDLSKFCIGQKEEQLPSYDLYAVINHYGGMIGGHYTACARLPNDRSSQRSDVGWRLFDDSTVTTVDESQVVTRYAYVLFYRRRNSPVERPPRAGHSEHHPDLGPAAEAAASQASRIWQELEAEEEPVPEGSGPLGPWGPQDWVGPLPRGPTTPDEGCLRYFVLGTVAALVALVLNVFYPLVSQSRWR
Procedure, shortened: (§1)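 HEK293T lysate (495 µg per sample, in Tris/CHAPS/IGEPAL buffer with protease inhibitors) was treated in triplicate with fragment at 200 µM or with DMSO for 3 h. It was then treated with Biotin-Ahx-Ub-VS (0.5 µM final) for 1 h. Labelled DUBs were NeutrAvidin-enriched, digested with LysC and trypsin, and run by diaPASEF LC-MS/MS. Spectronaut label-free quantities were global-median-normalised. Values are average log2 ratios fragment/DMSO by unpaired t-test, using proteins with ≥2 unique peptides.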

USP24 = USP24 (UniProt Q9UPU5)
Sequence of USP24 (Q9UPU5 whole entry): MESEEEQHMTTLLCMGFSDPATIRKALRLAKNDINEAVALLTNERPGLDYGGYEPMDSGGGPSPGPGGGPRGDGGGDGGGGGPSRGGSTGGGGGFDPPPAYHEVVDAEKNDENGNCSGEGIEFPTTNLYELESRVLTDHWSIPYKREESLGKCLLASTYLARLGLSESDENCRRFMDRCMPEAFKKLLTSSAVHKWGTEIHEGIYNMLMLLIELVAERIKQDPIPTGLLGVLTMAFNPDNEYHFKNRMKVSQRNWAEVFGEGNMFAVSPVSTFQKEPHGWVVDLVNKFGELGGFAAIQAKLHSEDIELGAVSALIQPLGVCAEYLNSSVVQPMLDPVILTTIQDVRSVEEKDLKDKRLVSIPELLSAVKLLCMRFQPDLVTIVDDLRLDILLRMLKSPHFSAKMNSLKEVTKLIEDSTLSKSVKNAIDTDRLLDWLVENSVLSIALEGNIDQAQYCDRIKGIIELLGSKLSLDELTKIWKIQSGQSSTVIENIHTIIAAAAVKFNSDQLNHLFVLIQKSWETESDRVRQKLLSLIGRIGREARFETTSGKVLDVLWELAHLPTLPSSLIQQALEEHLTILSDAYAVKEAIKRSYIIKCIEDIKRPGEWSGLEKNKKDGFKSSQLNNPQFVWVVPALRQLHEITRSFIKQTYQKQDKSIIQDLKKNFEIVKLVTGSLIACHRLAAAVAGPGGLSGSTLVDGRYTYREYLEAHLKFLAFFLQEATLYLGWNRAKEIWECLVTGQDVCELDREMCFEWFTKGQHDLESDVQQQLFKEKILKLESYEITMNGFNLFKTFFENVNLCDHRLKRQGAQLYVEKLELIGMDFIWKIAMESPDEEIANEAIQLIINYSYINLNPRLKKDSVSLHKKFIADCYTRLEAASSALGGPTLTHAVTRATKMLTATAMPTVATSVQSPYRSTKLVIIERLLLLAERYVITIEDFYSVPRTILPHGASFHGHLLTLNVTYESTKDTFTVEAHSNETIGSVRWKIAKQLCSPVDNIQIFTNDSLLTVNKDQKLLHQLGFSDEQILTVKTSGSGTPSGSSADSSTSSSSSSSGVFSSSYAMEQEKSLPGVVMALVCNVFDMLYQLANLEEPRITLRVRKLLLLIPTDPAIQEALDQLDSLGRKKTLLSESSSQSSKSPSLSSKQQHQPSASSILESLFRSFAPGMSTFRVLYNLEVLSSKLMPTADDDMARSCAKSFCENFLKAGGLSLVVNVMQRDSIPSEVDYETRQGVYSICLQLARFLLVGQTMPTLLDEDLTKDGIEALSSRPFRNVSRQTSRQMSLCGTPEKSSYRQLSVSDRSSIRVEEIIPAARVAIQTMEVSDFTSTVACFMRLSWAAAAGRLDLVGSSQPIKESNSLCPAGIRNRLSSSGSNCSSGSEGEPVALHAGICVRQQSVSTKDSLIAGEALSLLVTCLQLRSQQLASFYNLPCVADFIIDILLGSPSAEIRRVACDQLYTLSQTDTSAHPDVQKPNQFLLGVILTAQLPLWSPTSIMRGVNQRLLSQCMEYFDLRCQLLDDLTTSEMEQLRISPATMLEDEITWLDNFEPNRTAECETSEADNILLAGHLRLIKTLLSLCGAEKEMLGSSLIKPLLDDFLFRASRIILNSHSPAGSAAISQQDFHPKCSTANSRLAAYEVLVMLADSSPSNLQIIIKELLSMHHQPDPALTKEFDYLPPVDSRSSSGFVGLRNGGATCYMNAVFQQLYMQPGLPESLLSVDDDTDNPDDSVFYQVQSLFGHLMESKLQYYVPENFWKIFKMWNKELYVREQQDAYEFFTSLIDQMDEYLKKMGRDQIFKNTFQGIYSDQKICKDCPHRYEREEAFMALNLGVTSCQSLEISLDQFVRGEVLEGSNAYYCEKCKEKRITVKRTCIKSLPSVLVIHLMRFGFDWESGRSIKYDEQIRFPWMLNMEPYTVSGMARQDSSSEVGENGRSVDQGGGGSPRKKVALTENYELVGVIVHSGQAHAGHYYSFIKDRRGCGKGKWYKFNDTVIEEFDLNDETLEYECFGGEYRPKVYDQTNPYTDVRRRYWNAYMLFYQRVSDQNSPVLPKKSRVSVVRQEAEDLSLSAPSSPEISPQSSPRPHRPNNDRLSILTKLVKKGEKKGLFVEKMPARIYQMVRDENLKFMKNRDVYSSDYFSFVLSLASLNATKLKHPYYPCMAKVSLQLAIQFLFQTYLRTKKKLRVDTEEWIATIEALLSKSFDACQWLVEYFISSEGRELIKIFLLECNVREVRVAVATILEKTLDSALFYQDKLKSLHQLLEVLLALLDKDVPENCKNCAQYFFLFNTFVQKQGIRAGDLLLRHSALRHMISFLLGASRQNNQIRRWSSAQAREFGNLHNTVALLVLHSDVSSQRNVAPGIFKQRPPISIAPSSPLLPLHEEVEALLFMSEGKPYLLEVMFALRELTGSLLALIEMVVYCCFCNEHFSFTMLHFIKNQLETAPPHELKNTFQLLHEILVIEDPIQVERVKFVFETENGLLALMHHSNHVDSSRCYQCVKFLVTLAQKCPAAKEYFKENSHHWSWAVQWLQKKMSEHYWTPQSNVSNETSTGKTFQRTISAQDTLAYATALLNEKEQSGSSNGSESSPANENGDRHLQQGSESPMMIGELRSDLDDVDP
Procedure, shortened: as §1

USP25 = biological target: T2, USP25 (UniProt Q9UHP3)
T2 sequence (whole entry): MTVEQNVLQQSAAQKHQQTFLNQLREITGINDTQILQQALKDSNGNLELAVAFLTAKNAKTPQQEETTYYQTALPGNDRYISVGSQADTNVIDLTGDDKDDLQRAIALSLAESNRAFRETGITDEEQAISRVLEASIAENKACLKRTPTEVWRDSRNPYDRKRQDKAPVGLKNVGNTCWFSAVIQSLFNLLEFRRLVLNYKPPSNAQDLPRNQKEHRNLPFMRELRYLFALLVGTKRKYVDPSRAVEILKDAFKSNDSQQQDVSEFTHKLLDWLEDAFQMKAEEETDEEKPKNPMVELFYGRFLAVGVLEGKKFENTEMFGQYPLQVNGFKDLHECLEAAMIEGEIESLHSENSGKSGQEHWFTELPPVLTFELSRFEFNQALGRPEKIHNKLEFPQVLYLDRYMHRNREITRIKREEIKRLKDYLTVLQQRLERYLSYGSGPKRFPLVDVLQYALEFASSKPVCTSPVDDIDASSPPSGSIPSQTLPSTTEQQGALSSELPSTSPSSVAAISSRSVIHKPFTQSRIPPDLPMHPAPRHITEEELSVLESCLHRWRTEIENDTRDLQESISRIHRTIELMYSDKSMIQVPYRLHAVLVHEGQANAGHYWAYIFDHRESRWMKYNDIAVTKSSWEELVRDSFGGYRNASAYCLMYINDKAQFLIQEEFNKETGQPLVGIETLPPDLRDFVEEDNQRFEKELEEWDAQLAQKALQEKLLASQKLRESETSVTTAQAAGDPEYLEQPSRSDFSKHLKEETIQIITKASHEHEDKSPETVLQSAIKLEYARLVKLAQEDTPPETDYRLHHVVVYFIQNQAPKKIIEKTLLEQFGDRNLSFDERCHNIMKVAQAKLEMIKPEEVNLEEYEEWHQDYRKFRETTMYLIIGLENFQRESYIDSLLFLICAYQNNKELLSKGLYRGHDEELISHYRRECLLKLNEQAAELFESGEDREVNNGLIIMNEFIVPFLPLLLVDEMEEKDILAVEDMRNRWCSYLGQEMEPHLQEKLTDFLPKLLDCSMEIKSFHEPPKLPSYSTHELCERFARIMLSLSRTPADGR
Procedure, shortened: as §1

USP28 = biological target: T3, USP28 (UniProt Q96RU2)
T3 sequence (whole entry): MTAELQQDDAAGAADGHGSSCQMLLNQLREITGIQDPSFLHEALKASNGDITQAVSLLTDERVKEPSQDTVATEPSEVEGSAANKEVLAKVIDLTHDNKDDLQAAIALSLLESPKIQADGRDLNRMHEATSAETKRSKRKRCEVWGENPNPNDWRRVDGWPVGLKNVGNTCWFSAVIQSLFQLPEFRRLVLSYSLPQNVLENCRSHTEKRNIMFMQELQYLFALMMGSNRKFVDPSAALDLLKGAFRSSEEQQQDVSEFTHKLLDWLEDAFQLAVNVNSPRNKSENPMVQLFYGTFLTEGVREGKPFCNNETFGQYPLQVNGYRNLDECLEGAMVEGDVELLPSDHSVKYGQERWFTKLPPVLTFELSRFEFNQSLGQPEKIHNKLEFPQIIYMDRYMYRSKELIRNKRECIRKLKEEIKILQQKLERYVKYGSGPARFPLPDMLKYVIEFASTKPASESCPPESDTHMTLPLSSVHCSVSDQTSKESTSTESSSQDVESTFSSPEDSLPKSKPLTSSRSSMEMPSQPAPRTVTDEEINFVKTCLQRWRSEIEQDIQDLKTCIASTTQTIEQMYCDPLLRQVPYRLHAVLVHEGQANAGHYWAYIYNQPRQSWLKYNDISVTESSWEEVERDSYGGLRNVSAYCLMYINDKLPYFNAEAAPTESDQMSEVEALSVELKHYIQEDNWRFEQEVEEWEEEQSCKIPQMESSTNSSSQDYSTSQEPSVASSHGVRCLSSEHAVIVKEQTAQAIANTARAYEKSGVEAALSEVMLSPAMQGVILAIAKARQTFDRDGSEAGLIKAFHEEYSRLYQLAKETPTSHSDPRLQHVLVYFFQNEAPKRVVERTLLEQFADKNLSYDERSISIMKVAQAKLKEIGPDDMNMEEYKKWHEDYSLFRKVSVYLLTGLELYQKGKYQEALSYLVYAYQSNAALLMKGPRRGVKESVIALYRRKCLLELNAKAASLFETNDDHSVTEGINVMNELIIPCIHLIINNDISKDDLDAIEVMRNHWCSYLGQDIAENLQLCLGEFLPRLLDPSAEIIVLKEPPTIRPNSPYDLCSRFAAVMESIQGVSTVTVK
Procedure, shortened: as §1

Measured: log2 ratio of Biotin-Ahx-Ub-VS probe labelling

O=C(O)C1Cc2ccccc2CN1C(=O)CCl (centres undefined)
inactive: USP19 -0.32 | USP24 -0.348 | USP25 -0.37 | USP28 -0.576
